Assay results as given in PubChem BioAssay.
“And” between values parts separate entries of the source, which are not always exact repeats. Identical values can stand only once. For some of these results: Measured potencies and affinities stand elsewhere. The source holds several records for some structures; these can differ, active in one and inactive in another. The source made the active and inactive calls. Unless noted, no rule for the calls is given here.

Experiments:
[1] = antimalarial activity against Dd2 strain (AID 2302;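 active = growth inhibition above 50% at the single 2 µM test dose, taken to imply half-maximal potency below 2 µM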;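 also: 0% = DMSO untreated growth and 100% = chloroquine plus artemisinin killed control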); settings: P. falciparum Dd2 in RBCs, LDH growth readout, 72 h; at 2 µM; stronger effect = higher value
[2] = human hepatoma cell viability loss – ATP luminescence, cytotoxicity control for P. falciparum antimalarial project, primary screen (AID 2303;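 active = inhibition above 50%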;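 also: 0% = DMSO wells and 100% = digitonin-killed cells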); settings: HepG2 viability, 24-48 h, at 10 µM, stronger effect = higher value
[3] = molecular target: L-lactate dehydrogenase (Plasmodium falciparum (isolate CDC / Honduras)) (UniProt Q27743); assay: PfLDH activity inhibition – cell lysate, 3D7 strain, counter-screen for P. falciparum growth inhibition project (AID 2304);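 also: 0% = vehicle and 100% = reference inhibitor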; settings: P. falciparum 3D7 crude extract, LDH APAD/NBT absorbance; at 2 µM; stronger effect = higher value
Sequence of L-lactate dehydrogenase (Plasmodium falciparum (isolate CDC / Honduras)) (Q27743 whole entry, looked up): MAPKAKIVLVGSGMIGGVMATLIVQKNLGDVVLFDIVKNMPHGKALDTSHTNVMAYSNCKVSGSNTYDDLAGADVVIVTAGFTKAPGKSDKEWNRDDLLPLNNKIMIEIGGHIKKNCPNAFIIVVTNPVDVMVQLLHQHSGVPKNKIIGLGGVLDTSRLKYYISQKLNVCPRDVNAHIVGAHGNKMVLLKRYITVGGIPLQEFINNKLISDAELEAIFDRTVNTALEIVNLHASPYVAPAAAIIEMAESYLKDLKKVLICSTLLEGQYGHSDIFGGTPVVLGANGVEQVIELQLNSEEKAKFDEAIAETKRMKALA

[4] = inhibition of 3D7 malaria parasite growth – strain 3D7 (AID 2306);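 also: 0% = DMSO wells and 100% = chloroquine plus artemisinin control wells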; settings: P. falciparum 3D7 erythrocytic growth, LDH absorbance, 72 h; at 2 µM; stronger effect = higher value
[5] = molecular target: Calcium-dependent protein kinase 1 (Plasmodium falciparum (isolate 3D7)) (UniProt P62344); assay: PfCDPK1 kinase inhibitors, biochemical, TCAMS library (AID 1159585; cut-off not given, nearly all actives have IC50 up to about 0.98 µM;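 also: inhibitors leave more ATP so luminescence rises with inhibition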); settings: recombinant PfCDPK1, Kinase-Glo ATP depletion luminescence
Sequence of Calcium-dependent protein kinase 1 (Plasmodium falciparum (isolate 3D7)) (P62344 whole entry, looked up): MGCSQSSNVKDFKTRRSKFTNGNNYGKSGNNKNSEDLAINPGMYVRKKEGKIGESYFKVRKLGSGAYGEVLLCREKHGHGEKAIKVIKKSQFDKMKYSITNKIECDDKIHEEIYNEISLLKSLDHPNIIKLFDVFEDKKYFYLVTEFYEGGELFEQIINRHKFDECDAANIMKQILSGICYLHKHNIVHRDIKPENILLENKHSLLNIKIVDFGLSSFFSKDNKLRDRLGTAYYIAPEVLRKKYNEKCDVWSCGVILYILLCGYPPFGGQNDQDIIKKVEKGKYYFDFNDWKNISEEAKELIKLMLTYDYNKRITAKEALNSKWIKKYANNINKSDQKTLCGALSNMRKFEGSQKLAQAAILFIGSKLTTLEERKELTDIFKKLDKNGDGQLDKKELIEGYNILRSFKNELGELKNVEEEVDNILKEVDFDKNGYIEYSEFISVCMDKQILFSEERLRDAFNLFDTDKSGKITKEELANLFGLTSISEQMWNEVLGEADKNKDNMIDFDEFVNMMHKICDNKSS

[6] = molecular target: Plasmodium falciparum protein kinase 6 (PK6, PF3D7_1337100) (UniProt Q8IDW1); assay: PfPK6 kinase inhibitors, biochemical, TCAMS library (AID 1159586); settings: recombinant PfPK6, Kinase-Glo ATP depletion luminescence
Sequence of Plasmodium falciparum protein kinase 6 (PK6, PF3D7_1337100) (Q8IDW1 1-305): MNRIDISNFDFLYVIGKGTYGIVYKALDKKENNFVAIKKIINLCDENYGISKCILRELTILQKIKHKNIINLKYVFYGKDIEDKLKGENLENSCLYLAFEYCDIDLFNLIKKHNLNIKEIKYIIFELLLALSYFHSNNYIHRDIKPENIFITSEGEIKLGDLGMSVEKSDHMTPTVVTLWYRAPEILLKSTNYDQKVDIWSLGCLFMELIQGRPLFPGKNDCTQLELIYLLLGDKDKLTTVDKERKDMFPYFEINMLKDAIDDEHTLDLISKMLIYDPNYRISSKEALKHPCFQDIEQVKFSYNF

[7] = molecular target: Protein kinase 7 (PK7), Plasmodium falciparum 3D7 (PF3D7_0213400) (UniProt Q7YTF7); assay: inhibition of Plasmodium PK7 catalytic activity – biochemical, TCAMS antimalarial set, Kinase-Glo luminescence (AID 1159587); settings: recombinant PfPK7, Kinase-Glo ATP depletion luminescence
Sequence of Protein kinase 7 (PK7), Plasmodium falciparum 3D7 (PF3D7_0213400) (Q7YTF7 1-343): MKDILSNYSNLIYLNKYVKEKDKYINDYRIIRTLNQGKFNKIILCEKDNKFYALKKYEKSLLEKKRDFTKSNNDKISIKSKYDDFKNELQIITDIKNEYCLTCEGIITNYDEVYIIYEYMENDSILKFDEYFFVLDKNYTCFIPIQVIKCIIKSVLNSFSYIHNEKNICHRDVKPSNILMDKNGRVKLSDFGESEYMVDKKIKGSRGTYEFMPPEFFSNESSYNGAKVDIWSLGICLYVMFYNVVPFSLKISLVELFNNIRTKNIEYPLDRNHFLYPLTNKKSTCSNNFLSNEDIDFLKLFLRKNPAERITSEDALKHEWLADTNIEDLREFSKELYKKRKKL

[8] = molecular target: Calcium-dependent protein kinase 4 (Plasmodium falciparum (isolate 3D7)) (UniProt Q8IBS5); assay: PfCDPK4 kinase inhibitors, biochemical, TCAMS library (AID 1159588; cut-off not given, nearly all actives have IC50 up to about 0.91 µM); settings: recombinant PfCDPK4, Kinase-Glo ATP depletion luminescence
Sequence of Calcium-dependent protein kinase 4 (Plasmodium falciparum (isolate 3D7)) (Q8IBS5 whole entry, looked up): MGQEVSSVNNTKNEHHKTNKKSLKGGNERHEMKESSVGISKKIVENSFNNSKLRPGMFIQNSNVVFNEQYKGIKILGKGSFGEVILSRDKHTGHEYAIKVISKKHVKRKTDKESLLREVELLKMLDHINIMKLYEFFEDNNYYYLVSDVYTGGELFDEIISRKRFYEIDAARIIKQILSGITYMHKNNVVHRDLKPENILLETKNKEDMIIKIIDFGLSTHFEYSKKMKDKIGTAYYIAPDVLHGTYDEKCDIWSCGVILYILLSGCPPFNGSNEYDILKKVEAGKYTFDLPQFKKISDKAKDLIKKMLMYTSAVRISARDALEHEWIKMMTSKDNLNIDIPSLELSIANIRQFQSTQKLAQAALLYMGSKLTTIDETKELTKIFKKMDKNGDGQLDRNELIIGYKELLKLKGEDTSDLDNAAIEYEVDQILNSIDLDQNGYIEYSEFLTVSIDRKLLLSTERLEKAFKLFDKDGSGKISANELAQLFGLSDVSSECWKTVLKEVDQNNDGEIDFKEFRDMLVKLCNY

Cc1[nH]c2ccc(O)cc2c1C1CCN(CC2CCN(C(=O)/C=C/c3ccc(Cl)c(Cl)c3)CC2)CC1
active: growth inhibition [1] 99% | growth inhibition [4] 99%
inactive: inhibition [2] 23% | inhibition [3] -13% | outcome [5] | outcome [6] | outcome [7] | outcome [8]

O=C(/C=C/c1cc(F)cc(C(F)(F)F)c1)N1CCC(CN2CCC(c3c[nH]c4ccccc34)CC2)CC1
active: growth inhibition [1] 74% | growth inhibition [4] 101%
inactive: inhibition [2] 32% | inhibition [3] 3% | outcome [5] | outcome [6] | outcome [7] | outcome [8]

Cc1cc(-c2ncc[nH]2)ccc1-c1ccc(C(=O)N2CCc3cc4c(cc32)C2(CCN(C)CC2)CO4)cc1
inactive: inhibition [2] 32% | inhibition [3] 0% | outcome [5] | outcome [6] | outcome [7] | outcome [8]
active: growth inhibition [1] 98% | growth inhibition [4] 101%

CC[C@H]1CN2CC[C@@H]1C[C@H]2[C@H](O)c1cc(N2CCSCC2)nc2ccc(OC)cc12
inactive: inhibition [2] 2% | inhibition [3] 1% | outcome [5] | outcome [6] | outcome [7] | outcome [8]
active: growth inhibition [1] 98% | growth inhibition [4] 99%

COC(=O)c1ccc(CC(C)NCC(O)c2cccc(C(F)(F)F)c2)c(OC)c1 (centres undefined)
active: growth inhibition [1] 98% | growth inhibition [4] 100%
inactive: inhibition [2] 5% | inhibition [3] 7% | outcome [5] | outcome [6] | outcome [7] | outcome [8]

Oc1cccc(C2CCCN(CCc3c[nH]c4ccccc34)C2)c1 (centres undefined)
active: growth inhibition [4] 93%
inactive: growth inhibition [1] 40% | inhibition [2] 0% | inhibition [3] 2% | outcome [5] | outcome [6] | outcome [7] | outcome [8]

CCN(CC)CCOC(=O)C(OC)(c1ccccc1)c1ccccc1
inactive: growth inhibition [1] 6% | inhibition [2] -4% | inhibition [3] 2% | outcome [5] | outcome [6] | outcome [7] | outcome [8]
active: growth inhibition [4] 97%

CNCCCCCCc1ccc(CC(C)NCC(O)c2cccc(Cl)c2)cc1 (centres undefined)
inactive: inhibition [2] 22% | inhibition [3] 4% | outcome [5] | outcome [6] | outcome [7] | outcome [8]
active: growth inhibition [1] 76% | growth inhibition [4] 94%

CC(C)CNCc1cccc(-c2cccc(CN(C(=O)NC3CCCCC3)C3CCN(Cc4ccccc4)CC3)c2)c1
active: growth inhibition [1] 87% | growth inhibition [4] 97%
inactive: inhibition [2] 32% | inhibition [3] 8% | outcome [5] | outcome [6] | outcome [7] | outcome [8]

Cc1[nH]c2cc(F)ccc2c1C1=CCN(CCCCC2(C)C(=O)Nc3c(F)cccc32)CC1 (centres undefined)
active: growth inhibition [1] 89% | growth inhibition [4] 96%
inactive: inhibition [2] 15% | inhibition [3] -7% | outcome [5] | outcome [6] | outcome [7] | outcome [8]

COC(C(=O)OCCC1CCCN1C)(c1ccccc1)C1CCCCC1 (centres undefined)
active: growth inhibition [4] 100%
inactive: growth inhibition [1] 5% | inhibition [2] 3% | inhibition [3] 4% | outcome [5] | outcome [6] | outcome [7] | outcome [8]

Oc1ccccc1CN1CCC(CCOC(c2ccccc2)c2ccc(Cl)cc2)CC1 (centres undefined)
active: growth inhibition [1] 99% | growth inhibition [4] 97%
inactive: inhibition [2] 19% | inhibition [3] -8% | outcome [5] | outcome [6] | outcome [7] | outcome [8]

Cc1ccc(/C=C/C(=O)NC2CCC(CN3CCC(c4c[nH]c5ccccc45)CC3)CC2)cc1 (centres undefined)
inactive: inhibition [2] 32% and 41% | inhibition [3] -2% and 3% | outcome [5] | outcome [6] | outcome [7] | outcome [8]
active: growth inhibition [1] 66% and 69% | growth inhibition [4] 101%

COC(=O)c1ccc(CC(C)NCC(O)c2cccc(C(F)(F)F)c2)cc1F (centres undefined)
active: growth inhibition [4] 82%
inactive: growth inhibition [1] 47% | inhibition [2] 1% | inhibition [3] 7% | outcome [5] | outcome [6] | outcome [7] | outcome [8]

Oc1ccc(CN2CCN(CCOC(c3ccc(F)cc3)c3ccc(F)cc3)CC2)cc1Cl
active: growth inhibition [1] 87% | growth inhibition [4] 96%
inactive: inhibition [2] 19% | inhibition [3] -4% | outcome [5] | outcome [6] | outcome [7] | outcome [8]

COc1cc(/C=C/C(=O)NC2CCC(CN3CCC(c4c[nH]c5ccccc45)CC3)CC2)ccc1O (centres undefined)
inactive: growth inhibition [1] 45% and 44% | inhibition [2] 11% and 19% | inhibition [3] -8% and -2% | outcome [5] | outcome [6] | outcome [7] | outcome [8]
active: growth inhibition [4] 98% and 99%

S=C(NCCc1ccc(Cl)cc1)NC1CCC(CN2CCC(c3c[nH]c4ccccc34)CC2)CC1 (centres undefined)
active: growth inhibition [4] 100% and 101%
34% (inactive) and 84% (active): growth inhibition [1]
inactive: inhibition [2] 37% and 42% | inhibition [3] -2% and -8% | outcome [5] | outcome [6] | outcome [7] | outcome [8]

O=C(C=Cc1ccccc1C(F)(F)F)NC1CCC(CN2CCC(c3c[nH]c4ccccc34)CC2)CC1 (centres undefined)
47% (inactive) and 73% (active): inhibition [2]
47% (inactive) and 90% (active): growth inhibition [1]
inactive: inhibition [3] -1% and 1% | outcome [5] | outcome [6] | outcome [7] | outcome [8]
active: growth inhibition [4] 102%

N#Cc1c(F)cc(N2CCC(NCC[C@H](N)Cc3ccc(F)c(F)c3)CC2)cc1F
inactive: growth inhibition [1] 26% | inhibition [3] 4% | outcome [5] | outcome [6] | outcome [7] | outcome [8]
active: inhibition [2] 70% | growth inhibition [4] 102%

CC(=O)C1(c2ccccc2)CCN(CCC(NC(=O)c2cc(C(F)(F)F)cc(C(F)(F)F)c2)c2ccc(Cl)c(Cl)c2)CC1 (centres undefined)
inactive: inhibition [2] 9% | inhibition [3] 2% | outcome [5] | outcome [6] | outcome [7] | outcome [8]
active: growth inhibition [1] 82% | growth inhibition [4] 91%

CC(Cc1ccc(OCCOc2ccccc2)cc1)NCC(O)c1cccc(C(F)(F)F)c1 (centres undefined)
active: growth inhibition [1] 76% | growth inhibition [4] 91%
inactive: inhibition [2] 16% | inhibition [3] -6% | outcome [5] | outcome [6] | outcome [7] | outcome [8]

Cc1nc2ccccc2n1C1C[C@H]2CC[C@@H](C1)N2Cc1nccn1-c1ccccc1 (some centres undefined)
active: growth inhibition [1] 96% | growth inhibition [4] 94%
inactive: inhibition [2] 0% | inhibition [3] -4% | outcome [5] | outcome [6] | outcome [7] | outcome [8]

CCOC(C(=O)OCC1CCCN1C(C)C)(c1ccccc1)c1ccccc1 (centres undefined)
active: growth inhibition [4] 98%
inactive: growth inhibition [1] 2% | inhibition [2] -1% | inhibition [3] -3% | outcome [5] | outcome [6] | outcome [7] | outcome [8]

FC(F)(F)c1cccc(N2CCC(CN3CCC(c4c[nH]c5ccccc45)CC3)CC2)n1
active: growth inhibition [4] 84%
inactive: growth inhibition [1] 10% | inhibition [2] 41% | inhibition [3] -3% | outcome [5] | outcome [6] | outcome [7] | outcome [8]

Cc1[nH]c2ccccc2c1C1=CCN(CCCCCNC(=O)/C=C/c2ccc(Cl)c(Cl)c2)CC1
inactive: inhibition [2] 28% | inhibition [3] -1% | outcome [5] | outcome [6] | outcome [7] | outcome [8]
active: growth inhibition [1] 89% | growth inhibition [4] 97%

CC(=O)C1(c2ccccc2)CCN(CCC2(c3ccc(Cl)c(Cl)c3)CN(C(=O)CC(C)C)CCO2)CC1 (centres undefined)
active: growth inhibition [1] 94% | growth inhibition [4] 92%
inactive: inhibition [2] 7% | inhibition [3] 0% | outcome [5] | outcome [6] | outcome [7] | outcome [8]

COC(=O)c1ccc(CC(C)NCC(O)c2ccc(Cl)c(Cl)c2)cc1 (centres undefined)
inactive: growth inhibition [1] 33% | inhibition [2] -1% | inhibition [3] 0% | outcome [5] | outcome [6] | outcome [7] | outcome [8]
active: growth inhibition [4] 87%

Cc1[nH]c2ccccc2c1C1=CCN(CCCCC2(C)C(=O)Nc3cccc(F)c32)CC1 (centres undefined)
inactive: inhibition [2] 9% | inhibition [3] -4% | outcome [5] | outcome [6] | outcome [7] | outcome [8]
active: growth inhibition [1] 90% | growth inhibition [4] 95%

CC(Cc1ccc(OCc2ccccc2)cc1)NCC(O)c1cccc(Cl)c1 (centres undefined)
active: growth inhibition [1] 99% | inhibition [2] 50% | growth inhibition [4] 99%
inactive: inhibition [3] 5% | outcome [5] | outcome [6] | outcome [7] | outcome [8]

CC[C@H]1CN2CC[C@H]1C[C@H]2[C@H](O)c1cc(-c2cccc(C)c2)nc2ccc(OC)cc12
inactive: inhibition [2] 15% | inhibition [3] 3% | outcome [5] | outcome [6] | outcome [7] | outcome [8]
active: growth inhibition [1] 100% | growth inhibition [4] 100%

CN(C)c1cccc(NC(=O)N[C@H]2N=C(c3ccccc3)c3ccccc3N(CC(=O)N3CCCC3)C2=O)c1
active: growth inhibition [1] 98% | growth inhibition [4] 98%
inactive: inhibition [2] -5% | inhibition [3] -4% | outcome [5] | outcome [6] | outcome [7] | outcome [8]

COc1ccc(N(c2nc(-c3cc(Cl)ccc3Cl)cs2)C2CCNCC2)cc1
inactive: growth inhibition [1] 4% | inhibition [2] 17% | inhibition [3] -2% | outcome [5] | outcome [6] | outcome [7] | outcome [8]
active: growth inhibition [4] 91%

CC[C@H]1CN2CC[C@H]1C[C@H]2[C@H](O)c1cc(-c2ccc(OC(F)(F)F)cc2)nc2ccc(OC)cc12
inactive: inhibition [2] 24% | inhibition [3] 0% | outcome [5] | outcome [6] | outcome [7] | outcome [8]
active: growth inhibition [1] 99% | growth inhibition [4] 98%

CCCCNC(c1ccc(Cl)cc1)C(O)c1ccc(Cl)cc1 (centres undefined)
inactive: inhibition [2] 13% | inhibition [3] 4% | outcome [5] | outcome [6] | outcome [7] | outcome [8]
active: growth inhibition [1] 98% | growth inhibition [4] 99%

CCc1ccc(CN2CCC(CN(C(=O)c3ccccc3)c3ccc(Cl)cc3)CC2)cc1
active: growth inhibition [1] 95% | growth inhibition [4] 96%
inactive: inhibition [2] 12% | inhibition [3] -4% | outcome [5] | outcome [6] | outcome [7] | outcome [8]

CN(c1cc(NC(=O)c2cccs2)ccn1)C1CCN(Cc2ccccc2)CC1
active: growth inhibition [1] 87% | growth inhibition [4] 92%
inactive: inhibition [2] -2% | inhibition [3] -1% | outcome [5] | outcome [6] | outcome [7] | outcome [8]

CN1C(=O)OC[C@@H]1Cc1ccc2[nH]cc(C3=CCN(Cc4ccccc4)CC3)c2c1
inactive: inhibition [2] 4% | inhibition [3] -9% | outcome [5] | outcome [6] | outcome [7] | outcome [8]
active: growth inhibition [1] 66% | growth inhibition [4] 86%

O=C(Nc1ccc(Oc2ccccc2)cc1)N1CCC(CN2CCC(c3c[nH]c4ccccc34)CC2)CC1
active: growth inhibition [1] 59% | inhibition [2] 53% | growth inhibition [4] 100%
inactive: inhibition [3] -1% | outcome [5] | outcome [6] | outcome [7] | outcome [8]
